# Reference: the supplement of paper PMC8728848
# The full list was thinned out, with the strongest signals kept by preference.
# Assays:
# Test in all cases: glycan array binding signal (z-score within array); higher = stronger binding
# Details in all cases: glycan notation: IUPAC condensed, linker removed
# [1] = target: Fuc(a1-2)Gal(b1-3)GalNAc(a1-3)[Fuc(a1-2)]Gal(b1-4)GlcNAc
# Summary of the method: (§1)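 The Consortium for Functional Glycomics database supplied 3228 glycan arrays, of which those lacking an available protein sequence were dropped. The binding signal, a within-array Z-score, was averaged across arrays of the same protein sequence and across linkers. Negative scores can be read as non-binding.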
# [2] = target: Fuc(a1-2)Gal(b1-3)GalNAc(b1-4)[Neu5Ac(a2-3)]Gal(b1-4)Glc
# Summary of the method: as §1
# [3] = target: Fuc(a1-2)Gal(b1-3)GlcNAc(b1-3)[Gal(b1-4)GlcNAc(b1-6)]Gal(b1-4)Glc
# Summary of the method: as §1
# [4] = target: Fuc(a1-2)Gal(b1-3)[Fuc(a1-4)]GlcNAc(b1-3)[Fuc(a1-3)[Gal(b1-4)]GlcNAc(b1-6)]Gal(b1-4)Glc
# Summary of the method: as §1
# [5] = target: Fuc(a1-2)Gal(b1-4)GlcNAc(b1-2)[Fuc(a1-2)Gal(b1-4)GlcNAc(b1-4)]Man(a1-3)[Fuc(a1-2)Gal(b1-4)GlcNAc(b1-2)Man(a1-6)]Man(b1-4)GlcNAc(b1-4)GlcNAc
# Summary of the method: as §1
# [6] = target: Fuc(a1-2)[Gal(a1-3)]Gal(b1-3)GlcNAc
# Summary of the method: as §1
# [7] = target: Fuc(a1-2)[Gal(a1-3)]Gal(b1-4)Glc
# Summary of the method: as §1
# [8] = target: Fuc(a1-2)[Gal(a1-4)]Gal(b1-4)GlcNAc
# Summary of the method: as §1
# [9] = target: Fuc(a1-2)[GalNAc(a1-3)]Gal(b1-4)Glc
# Summary of the method: as §1
# [10] = target: Fuc(a1-2)[GalNAc(a1-3)]Gal(b1-4)GlcNAc
# Summary of the method: as §1
# [11] = target: Fuc(a1-2)[GalNAc(a1-3)]Gal(b1-4)GlcNAc(b1-2)Man(a1-3)[Fuc(a1-2)[GalNAc(a1-3)]Gal(b1-4)GlcNAc(b1-2)Man(a1-6)]Man(b1-4)GlcNAc(b1-4)GlcNAc
# Summary of the method: as §1
# [12] = target: Fuc(a1-3)[Gal(b1-4)]GlcNAc(b1-4)Gal(b1-4)[Fuc(a1-3)]GlcNAc(b1-4)Gal(b1-4)[Fuc(a1-3)]GlcNAc
# Summary of the method: as §1
# [13] = target: Fuc(a1-4)GlcNAc
# Summary of the method: as §1
# [14] = target: Gal(a1-3)Gal(b1-4)Glc
# Summary of the method: as §1
# [15] = target: Gal(a1-4)Gal(b1-4)GlcNAc(b1-2)Man(a1-3)[Gal(a1-4)Gal(b1-4)GlcNAc(b1-2)Man(a1-6)]Man(b1-4)GlcNAc(b1-4)GlcNAc
# Summary of the method: as §1
# [16] = target: Gal(b1-3)GlcNAc
# Summary of the method: as §1
# [17] = target: Gal(b1-3)GlcNAc(b1-2)Man(a1-3)[Gal(b1-3)GlcNAc(b1-2)Man(a1-6)]Man(b1-4)GlcNAc(b1-4)GlcNAc
# Summary of the method: as §1
# [18] = target: Gal(b1-3)GlcNAc(b1-2)Man(a1-3)[Gal(b1-3)GlcNAc(b1-2)Man(a1-6)]Man(b1-4)GlcNAc(b1-4)[Fuc(a1-6)]GlcNAc
# Summary of the method: as §1
# [19] = target: Gal(b1-3)[Fuc(a1-4)]GlcNAc(b1-2)Man(a1-3)[Gal(b1-3)[Fuc(a1-4)]GlcNAc(b1-2)Man(a1-6)]Man(b1-4)GlcNAc(b1-4)GlcNAc
# Summary of the method: as §1
# [20] = target: Gal(b1-3)[Fuc(a1-4)]GlcNAc(b1-2)Man(a1-3)[Gal(b1-3)[Fuc(a1-4)]GlcNAc(b1-2)Man(a1-6)]Man(b1-4)GlcNAc(b1-4)[Fuc(a1-6)]GlcNAc
# Summary of the method: as §1
# [21] = target: Gal(b1-3)[Neu5Ac(a2-6)]GalNAc
# Summary of the method: as §1
# [22] = target: Gal(b1-3)[Neu5Ac(a2-6)]GlcNAc(b1-6)Gal(b1-4)Glc
# Summary of the method: as §1
# [23] = target: Gal(b1-4)GlcNAc(b1-2)Man(a1-3)[Gal(b1-4)GlcNAc(b1-2)Man(a1-6)]Man(b1-4)GlcNAc(b1-4)[Fuc(a1-6)]GlcNAc
# Summary of the method: as §1
# [24] = target: Gal(b1-4)GlcNAc(b1-2)Man(a1-3)[GlcNAc(b1-2)Man(a1-6)]Man(b1-4)GlcNAc(b1-4)GlcNAc
# Summary of the method: as §1
# [25] = target: Gal(b1-4)GlcNAc(b1-6)Gal(b1-4)GlcNAc
# Summary of the method: as §1
# [26] = target: Gal3S(b1-3)[Fuc(a1-4)]GlcNAc
# Summary of the method: as §1
# [27] = target: Gal3S(b1-4)Glc6S
# Summary of the method: as §1
# [28] = target: Gal3S(b1-4)GlcNAc6S
# Summary of the method: as §1
# [29] = target: Gal3S6S(b1-4)GlcNAc6S
# Summary of the method: as §1
# [30] = target: Gal6S(b1-3)GlcNAc6S
# Summary of the method: as §1
# [31] = target: Gal6S(b1-4)GlcNAc6S
# Summary of the method: as §1
# [32] = target: GalNAc(b1-6)GalNAc
# Summary of the method: as §1
# [33] = target: Glc(b1-6)Glc
# Summary of the method: as §1
# [34] = target: GlcA(b1-3)GlcNAc
# Summary of the method: as §1
# [35] = target: GlcNAc(a1-4)Gal(b1-4)GlcNAc(b1-3)Gal(b1-4)[Fuc(a1-3)]GlcNAc(b1-3)Gal(b1-4)[Fuc(a1-3)]GlcNAc
# Summary of the method: as §1
# [36] = target: GlcNAc(b1-2)Man(a1-3)[GlcNAc(b1-4)][GlcNAc(b1-2)Man(a1-6)]Man(b1-4)GlcNAc(b1-4)GlcNAc
# Summary of the method: as §1
# [37] = target: GlcNAc(b1-2)[GlcNAc(b1-4)]Man(a1-3)[GlcNAc(b1-4)][GlcNAc(b1-2)Man(a1-6)]Man(b1-4)GlcNAc(b1-4)GlcNAc
# Summary of the method: as §1
# [38] = target: Neu5Ac(a2-3)Gal(b1-3)GalNAc(b1-3)Gal(a1-4)Gal(b1-4)Glc
# Summary of the method: as §1
# [39] = target: Neu5Ac(a2-3)Gal(b1-3)GlcNAc(b1-3)Gal(b1-3)GlcNAc
# Summary of the method: as §1
# [40] = target: Neu5Ac(a2-3)Gal(b1-3)[Fuc(a1-4)]GlcNAc(b1-3)Gal(b1-3)[Fuc(a1-4)]GlcNAc
# Summary of the method: as §1
# [41] = target: Neu5Ac(a2-3)Gal(b1-4)GlcNAc(b1-3)Gal(b1-3)GlcNAc
# Summary of the method: as §1
# [42] = target: Neu5Ac(a2-3)Gal(b1-4)GlcNAc(b1-6)[Neu5Ac(a2-3)Gal(b1-3)]GalNAc
# Summary of the method: as §1
# [43] = target: Neu5Ac(a2-3)Gal(b1-4)[Fuc(a1-3)]GlcNAc(b1-3)GalNAc
# Summary of the method: as §1
# [44] = target: Neu5Ac(a2-3)Gal(b1-4)[Fuc(a1-3)]GlcNAc(b1-6)[Gal(b1-3)]GalNAc
# Summary of the method: as §1
# [45] = target: Neu5Ac(a2-3)[GalNAc(b1-4)]Gal(b1-4)GlcNAc(b1-3)GalNAc
# Summary of the method: as §1
# [46] = target: Neu5Ac(a2-6)Gal(b1-4)GlcNAc(b1-2)Man(a1-3)[GlcNAc(b1-2)Man(b1-4)GlcNAc(b1-2)Man(a1-6)]Man(b1-4)GlcNAc(b1-4)GlcNAc
# Summary of the method: as §1
# [47] = target: Neu5Ac(a2-6)Gal(b1-4)GlcNAc(b1-2)Man(a1-3)[Man(a1-6)]Man(b1-4)GlcNAc(b1-4)GlcNAc
# Summary of the method: as §1
# [48] = target: Neu5Ac(a2-6)Gal(b1-4)GlcNAc(b1-3)Gal(b1-4)GlcNAc(b1-3)Gal(b1-4)GlcNAc
# Summary of the method: as §1
# [49] = target: Neu5Ac(a2-6)Gal(b1-4)GlcNAc(b1-3)Gal(b1-4)[Fuc(a1-3)]GlcNAc(b1-3)Gal(b1-4)[Fuc(a1-3)]GlcNAc
# Summary of the method: as §1
# [50] = target: Neu5Ac(a2-8)Neu5Ac(a2-3)[Gal(b1-3)GalNAc(b1-4)]Gal(b1-4)Glc
# Summary of the method: as §1
binder,measurement,setting,value
"rPitB (Streptococcus pneumoniae), A0A0I7U739 (protein) MSEIEIINAKKIYHDVPVIENLNITIPKGSLFTLLGASGCGKTTLLRMIAGFNSIKDGEFYFDDTKINNMEPSKRNIGLVFQNYAIFPHLTVRDNVAFGLMQKKVPKEELIQQTNKYLELMQIAQYAD",glycan array binding signal (z-score),[1],-0.708
same,glycan array binding signal (z-score),[2],-0.128
same,glycan array binding signal (z-score),[3],-0.397
same,glycan array binding signal (z-score),[4],0.227
same,glycan array binding signal (z-score),[5],0.316
same,glycan array binding signal (z-score),[6],-0.113
same,glycan array binding signal (z-score),[7],1.11
same,glycan array binding signal (z-score),[8],-0.108
same,glycan array binding signal (z-score),[9],-0.271
same,glycan array binding signal (z-score),[10],-0.509
same,glycan array binding signal (z-score),[11],0.481
same,glycan array binding signal (z-score),[12],3.03
same,glycan array binding signal (z-score),[13],-0.579
same,glycan array binding signal (z-score),[14],-0.617
same,glycan array binding signal (z-score),[15],1.43
same,glycan array binding signal (z-score),[16],-0.704
same,glycan array binding signal (z-score),[17],0.944
same,glycan array binding signal (z-score),[18],0.638
same,glycan array binding signal (z-score),[19],3.68
same,glycan array binding signal (z-score),[20],2.09
same,glycan array binding signal (z-score),[21],0.092
same,glycan array binding signal (z-score),[22],-0.142
same,glycan array binding signal (z-score),[23],0.8
same,glycan array binding signal (z-score),[24],-0.568
same,glycan array binding signal (z-score),[25],-0.596
same,glycan array binding signal (z-score),[26],-0.575
same,glycan array binding signal (z-score),[27],0.112
same,glycan array binding signal (z-score),[28],0.471
same,glycan array binding signal (z-score),[29],-0.233
same,glycan array binding signal (z-score),[30],0.052
same,glycan array binding signal (z-score),[31],0.24
same,glycan array binding signal (z-score),[32],-0.608
same,glycan array binding signal (z-score),[33],-0.176
same,glycan array binding signal (z-score),[34],5.72
same,glycan array binding signal (z-score),[35],3.89
same,glycan array binding signal (z-score),[36],-0.914
same,glycan array binding signal (z-score),[37],-1.01
same,glycan array binding signal (z-score),[38],-0.604
same,glycan array binding signal (z-score),[39],-0.301
same,glycan array binding signal (z-score),[40],2.33
same,glycan array binding signal (z-score),[41],-0.394
same,glycan array binding signal (z-score),[42],0.027
same,glycan array binding signal (z-score),[43],4.13
same,glycan array binding signal (z-score),[44],2.86
same,glycan array binding signal (z-score),[45],-0.463
same,glycan array binding signal (z-score),[46],-0.255
same,glycan array binding signal (z-score),[47],0.505
same,glycan array binding signal (z-score),[48],0.323
same,glycan array binding signal (z-score),[49],0.032
same,glycan array binding signal (z-score),[50],-0.053
